According to PubChem BioAssay (Tox21):
“And” between values parts separate entries of the source, which are not always exact repeats. Equal values may be shown once. Records with an inconclusive call do not appear. The source made the active and inactive calls. Unless noted, the call rests on the fitted dose curve; in most records, active means well fitted curve in the direction sought with a large enough effect in the repeat runs; inconclusive means weak or mixed curves; inactive means no such curve, though single readings can be large; an effect the other way counts as inactive or inconclusive.

Legend:
[1] = qHTS assay for small molecule agonists of the p53 signaling pathway (AID 651631; calls by dose curve; further: nearly all actives have a fitted effect of over 15% in size; further: potency means the concentration at half of the fitted maximal effect)
Summary of the method: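 We treat p53RE-bla HCT-116 cells with compounds for 16 h at 37 °C, add LiveBLAzer B/G FRET substrate for 2 h at room temperature, and measure fluorescence intensity.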

[2] = qHTS assay for small molecules that induce genotoxicity in human embryonic kidney cells expressing luciferase-tagged ATAD5 (AID 651632); further: nearly all actives have a fitted effect of over 15% in size
Summary of the method: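 HEK293T cells carrying a luciferase reporter tagged to ATAD5 were exposed to compound or DMSO vehicle for 16 hr at 37C, 5% CO2. Amplite was added, and after 30 min at room temperature luciferase activity was read as a marker of ATAD5 induction.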

[3] = qHTS assay for small molecule agonists of the p53 signaling pathway - cell viability (AID 651633; calls by dose curve; further: nearly all actives have a fitted effect of over 30% in size; further: potency means the concentration at half of the fitted maximal effect)
Summary of the method: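 Viability counter-read: CellTiter-Glo luminescence (30 min, room temperature) in the same p53RE-bla plates. These plates had been exposed to compounds for 16 h at 37 C.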

[4] = qHTS assay for small molecules that induce genotoxicity in human embryonic kidney cells expressing luciferase-tagged ATAD5 - cell viability (AID 651634; calls by dose curve; further: nearly all actives have a fitted effect of over 25% in size; further: potency means the concentration at half of the fitted maximal effect)
Summary of the method: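 HEK293T cells expressing luciferase-tagged ATAD5 were exposed to compound or DMSO for 15.5 hr at 37C, 5% CO2. Viability was then read as live-cell protease activity by CellTiter-Fluor fluorescence after 30 min at 37C.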

[5] = qHTS assay for small molecule disruptors of the mitochondrial membrane potential - cell viability (AID 720634; calls by dose curve;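 further: human HepG2 liver cancer cells; nearly all actives have a fitted effect of over 20% in size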)
Summary of the method: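 HepG2 cells seeded overnight at 37 C, then exposed to compound or DMSO for 1 hr at 37 C, 5% CO2. m-MPI dye added, then CellTiter-Glo for 30 min at room temperature; viability read as ATP luminescence.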

[6] = qHTS assay to test for compound auto fluorescence at 590 nm (red) in HepG2 cells (AID 720674)
Summary of the method: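 1 hr compound incubation on HepG2 cells, 37 C, 5% CO2; plate read ex 540 nm / em 590 nm; intensities reported as Rose Bengal sodium equivalents.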

[7] = qHTS assay to test for compound auto fluorescence at 535 nm (green) in HepG2 cells (AID 720675)
[8] = qHTS assay to test for compound auto fluorescence at 460 nm (blue) in HEK293 cells (AID 720678)
Summary of the method: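 After cell attachment (4-5 hr, 37C), compounds were pinned onto HEK293 monolayers in 10% dialyzed FBS medium. The blue channel (405/460 nm) was read following overnight culture. Equivalency was calculated against triamterene.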

[9] = qHTS assay to test for compound auto fluorescence at 590 nm (red) in HEK293 cells (AID 720679)
Summary of the method: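 Plates of HEK293 cells (10% dialyzed FBS) are treated with 23 nL compound or DMSO vehicle after a 4-5 hr attachment period, incubated overnight at 37C, and read for red fluorescence at 540/590nm.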

[10] = qHTS assay to test for compound auto fluorescence at 535 nm (green) in HEK293 cells (AID 720680)
[11] = qHTS assay to test for compound auto fluorescence at 460 nm (blue) in HEK293 cell free culture (AID 720681)
Summary of the method: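 Blue fluorescence (Ex 405/Em 460 nm, triamterene-equivalent) was read immediately after pin transfer of compound or DMSO into medium (DMEM, 10% FBS) without cells.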

[12] = qHTS assay to test for compound auto fluorescence at 535 nm (green) in HEK293 cell free culture (AID 720682)
Summary of the method: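 Green-channel intensity (Ex/Em 485/535 nm) was recorded from compound-treated wells containing only DMEM with 10% FBS. Fluorescein provided the equivalency standard.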

[13] = qHTS assay to test for compound auto fluorescence at 590 nm (red) in HEK293 cell free culture (AID 720683)
Summary of the method: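 Red-channel autofluorescence of compounds in culture medium (DMEM, 10% FBS), no cells, measured at 540/590 nm. Rose Bengal sodium is the reference fluorophore for equivalence.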

[14] = qHTS assay to test for compound auto fluorescence at 460 nm (blue) in HepG2 cell free culture (AID 720685)
Summary of the method: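 Compound (23 nL) or DMSO pinned into cell-free MEM with 10% FBS; blue fluorescence read at 405/460 nm excitation/emission, expressed as auto-fluorescence equivalency to triamterene.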

[15] = qHTS assay to test for compound auto fluorescence at 535 nm (green) in HepG2 cell free culture (AID 720686)
[16] = qHTS assay to test for compound auto fluorescence at 460 nm (blue) in HepG2 cells (AID 720687)
Summary of the method: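 Blue-channel autofluorescence (Ex/Em 405/460 nm, triamterene-equivalent) was measured after 1 hr compound exposure at 37 C, 5% CO2. Cells were HepG2, plated overnight at 37 C in MEM plus 10% FBS.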

[17] = molecular target: Glucocorticoid receptor (Homo sapiens) (UniProt P04150); assay: qHTS assay to identify small molecule antagonists of the glucocorticoid receptor (GR) signaling pathway (AID 720692; active means well fitted inhibition curve with a large enough effect in the signal ratio in the repeat runs, not every such curve was filed as active; the % refers to the signal ratio)
Glucocorticoid receptor (Homo sapiens), sequence (P04150 whole entry, looked up): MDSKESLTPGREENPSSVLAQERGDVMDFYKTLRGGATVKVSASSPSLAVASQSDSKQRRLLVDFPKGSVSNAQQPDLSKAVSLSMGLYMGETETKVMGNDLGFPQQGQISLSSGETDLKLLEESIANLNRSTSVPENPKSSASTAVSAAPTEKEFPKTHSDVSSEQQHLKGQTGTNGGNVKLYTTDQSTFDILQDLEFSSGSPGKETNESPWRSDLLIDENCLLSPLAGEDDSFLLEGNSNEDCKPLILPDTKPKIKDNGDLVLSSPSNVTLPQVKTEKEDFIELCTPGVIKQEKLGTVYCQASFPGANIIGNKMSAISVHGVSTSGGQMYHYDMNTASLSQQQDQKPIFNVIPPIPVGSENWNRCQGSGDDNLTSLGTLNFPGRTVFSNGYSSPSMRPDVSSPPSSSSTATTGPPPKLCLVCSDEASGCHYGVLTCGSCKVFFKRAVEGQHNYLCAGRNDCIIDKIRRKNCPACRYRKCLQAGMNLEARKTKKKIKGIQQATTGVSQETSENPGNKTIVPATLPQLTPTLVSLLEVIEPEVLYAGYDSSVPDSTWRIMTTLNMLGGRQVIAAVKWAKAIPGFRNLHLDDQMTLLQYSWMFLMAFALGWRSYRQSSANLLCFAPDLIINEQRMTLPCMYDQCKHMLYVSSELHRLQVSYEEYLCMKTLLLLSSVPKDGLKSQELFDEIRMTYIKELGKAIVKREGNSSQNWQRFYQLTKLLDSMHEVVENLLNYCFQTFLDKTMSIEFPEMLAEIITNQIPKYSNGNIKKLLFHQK
Summary of the method: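 GR-bla HeLa cells (beta-lactamase reporter under glucocorticoid response element) were pre-plated 4 h at 37 C, treated with compounds plus 5 nM dexamethasone (final) for 18 h, then read by LiveBLAzer B/G FRET fluorescence after 2 h.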

[18] = molecular target: Glucocorticoid receptor (Homo sapiens) (UniProt P04150); assay: qHTS assay to identify small molecule agonists of the glucocorticoid receptor (GR) signaling pathway (AID 720691; active means well fitted activation curve with a large enough effect in the signal ratio in the repeat runs, not every such curve was filed as active; the % refers to the signal ratio); settings: GR-bla HeLa, beta-lactamase reporter ratio, 18 h; activation: at 62.4 µM (top of the series) unless noted
Summary of the method: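 GR-bla HeLa cells (beta-lactamase reporter under glucocorticoid response element) were plated 4 h at 37 C/5% CO2, given compounds in DMSO, and incubated 18 h at 37 C. LiveBLAzer B/G FRET substrate was added for 2 h at room temperature, then fluorescence intensity read.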

[19] = qHTS assay for small molecule disruptors of the mitochondrial membrane potential (AID 720635); further: potency means the concentration at half of the fitted maximal effect
Summary of the method: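 Mitochondrial membrane potential tracked with Mito-MPS dye, red aggregates (ex 540/em 590 nm) against green monomers (ex 490/em 535 nm). Compound treatment 1 hr at 37C, dye 30 min in HepG2.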

[20] = qHTS assay to test for compound auto fluorescence at 590 nm (red) in HepG2 cell free culture (AID 720684)
Summary of the method: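 Steps: dispense MEM/10% FBS medium, no cells; pin compound or DMSO vehicle; read red channel, Ex/Em 540/590 nm. Output given as Rose Bengal sodium equivalents.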

Measured: Potency

CCc1ccc(O)cc1
not listed: [18] | [19] | [20]
inactive: all other assays above

C=C(C)C(=O)OCCCCCCCCCCCC
not listed: [12] | [15] | [16] | [19] | [20]
inactive: all other assays above

CC(C)Cc1ccccc1
not listed: [12] | [18]
inactive: all other assays above

Cc1ccc(C)c(C)c1
not listed: [6] | [12] | [15]
inactive: all other assays above

O=C(Cl)c1c(Cl)c(Cl)c(C(=O)Cl)c(Cl)c1Cl
not listed: [6] | [7] | [8]
inactive: all other assays above

C=C(C)C(=O)OCC(CC)(COC(=O)C(=C)C)COC(=O)C(=C)C
not listed: [15] | [18] | [19] | [20]
inactive: all other assays above

OC[C@@H](O)[C@H](O)[C@H](O)[C@@H](O)CO
not listed: [12] | [16] | [17] | [18] | [19] | [20]
inactive: all other assays above

COCC(C)O (stereo unspecified)
not listed: [15] | [19] | [20]
inactive: all other assays above

CNC[C@H](O)[C@@H](O)[C@H](O)[C@H](O)CO
not listed: [7] | [16] | [17] | [18]
inactive: all other assays above

CC(=O)Nc1ccc(C(=O)O)cc1
not listed: [7] | [15] | [16] | [18] | [20]
inactive: all other assays above

O=S(=O)(O)c1cc(S(=O)(=O)O)c2c(N=Nc3ccccc3)c(O)ccc2c1
active: [4] 48.8 µM and 61.1 µM
not listed: [8] | [15] | [18] | [19]
inactive: all other assays above

S=c1nc[nH]c2nc[nH]c12
active: [1] 8.41 µM and 5.31 µM | [3] 1.88 µM and 1.19 µM
not listed: [8] | [17] | [18]
inactive: all other assays above

O=C(c1cc(O)c(O)c(O)c1)c1ccc(O)c(O)c1O
active: [1] 54.3 µM | [3] 54.3 µM | [4] 54.3 µM and 54.5 µM | [19] 30.5 µM and 19.3 µM
not listed: [7] | [8] | [17] | [18]
inactive: all other assays above

CC(=O)CCc1ccccc1
not listed: [7] | [17] | [18]
inactive: all other assays above

CCCCCCOC(C)=O
not listed: [7] | [12] | [15] | [16] | [18] | [20]
inactive: all other assays above

C=C(C)C(=O)OCCCCCC
not listed: [8] | [16] | [19]
inactive: all other assays above

c1ccc2[nH]cnc2c1
not listed: [6] | [8] | [17] | [18]
inactive: all other assays above

OCC1CCCO1 (stereo unspecified)
not listed: [8] | [15]
inactive: all other assays above

Nc1cc(-c2ccncc2)c[nH]c1=O
not listed: [15] | [16] | [17]
inactive: all other assays above

Oc1c(Cl)cc(Cl)c(Cl)c1Cl
active: [19] 11.9 µM and 19.3 µM
